# The source made the active and inactive calls. Unless noted, no rule for the calls is given here.
# Key:
# [1] = HepG2 liver cancer cell viability effects, profiling panel, resazurin fluorescence, 24 h, PK04 Diversity Set (AID 1172); details: higher = more signal
# [2] = basal S. cerevisiae growth modulation, no modifier, primary screen, OD600, strain BY4716, 24 h, basal condition (AID 1173); details: OD600, 24 h, higher = more signal, called active from +8 up or from −8 down
# [3] = MM1S myeloma cell viability, profiling panel, resazurin fluorescence, basal, 24 h, PK04 Diversity Set (AID 1174); details: higher = more signal, called active from +8 up or from −8 down;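 also: MM1S multiple myeloma cell line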
# [4] = molecular target: Dihydroorotate dehydrogenase (quinone), mitochondrial (Plasmodium falciparum (isolate 3D7)) (UniProt Q08210); experiment: PfDHODH enzyme inhibitors, primary screen, biochemical, C-terminal His tag, absorbance 600 nm (AID 1175); details: DCIP absorbance 600 nm, higher = more signal, called active from +8 up or from −8 down;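 also: recombinant parasite enzyme with a five histidine tag at its C terminus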
# Chain of Dihydroorotate dehydrogenase (quinone), mitochondrial (Plasmodium falciparum (isolate 3D7)) (Q08210 whole entry, looked up): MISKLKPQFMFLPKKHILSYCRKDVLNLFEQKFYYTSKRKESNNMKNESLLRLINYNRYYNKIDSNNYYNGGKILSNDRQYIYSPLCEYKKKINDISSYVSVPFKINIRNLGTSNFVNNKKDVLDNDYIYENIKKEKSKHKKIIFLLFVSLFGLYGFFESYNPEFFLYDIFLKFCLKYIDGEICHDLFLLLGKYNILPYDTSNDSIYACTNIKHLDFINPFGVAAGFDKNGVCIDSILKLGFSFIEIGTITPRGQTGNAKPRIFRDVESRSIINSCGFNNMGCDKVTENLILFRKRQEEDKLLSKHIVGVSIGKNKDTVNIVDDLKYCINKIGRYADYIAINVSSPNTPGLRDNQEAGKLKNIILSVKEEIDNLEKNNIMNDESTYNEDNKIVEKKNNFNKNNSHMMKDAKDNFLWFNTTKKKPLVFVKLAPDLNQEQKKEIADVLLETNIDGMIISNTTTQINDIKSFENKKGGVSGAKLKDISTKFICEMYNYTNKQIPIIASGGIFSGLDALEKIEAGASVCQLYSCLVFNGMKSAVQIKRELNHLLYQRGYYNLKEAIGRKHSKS
# [5] = P. aeruginosa biofilm formation inhibitors, primary screen, strain PAO1, LB-PBS medium, absorbance 600 nm (AID 1176); details: P. aeruginosa PAO1 growth/biofilm, A600, 12 h; higher = more signal
# [6] = S. cerevisiae RM11-1a growth modifiers, primary screen, strain RM11-1a, OD600, basal, 24 h (AID 1177); details: OD600, 24 h, higher = more signal, called active from +8 up or from −8 down;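 also: cultures grown under basal conditions with no added stressor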
# [7] = E. coli acrAB mutant growth effects, primary screen, E. coli filamentation inducers, strain DRC39, OD650, 24 h (AID 1178); details: higher = more signal, called active from +8 up or from −8 down;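 also: growth measured as culture turbidity by optical density at 650 nm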
# [8] = E. coli acrAB mutant growth effects, primary screen, E. coli filamentation inducers, strain DRC39, OD650, 48 h (AID 1179);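 also: screen aims at cell division blockers that make cells filament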; details: E. coli DRC39 delta-acrAB growth, higher = more signal, called active from +8 up or from −8 down
# [9] = RPMI8226 myeloma cell viability, profiling panel, resazurin fluorescence, basal, 24 h, PK04 Diversity Set (AID 1180); details: higher = more signal;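 also: RPMI8826 multiple myeloma cell line at 5000 cells per well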
# [10] = molecular target: E3 ubiquitin-protein ligase XIAP (Homo sapiens) (UniProt P98170); experiment: XIAP binders, primary screen, biophysical, small-molecule microarray, fluorescence 635 nm (AID 1181); details: small-molecule microarray binding, higher = more signal;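 also: score merges 667 nm emission and signal to noise over triplicate slides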
# Chain of E3 ubiquitin-protein ligase XIAP (Homo sapiens) (P98170 whole entry, looked up): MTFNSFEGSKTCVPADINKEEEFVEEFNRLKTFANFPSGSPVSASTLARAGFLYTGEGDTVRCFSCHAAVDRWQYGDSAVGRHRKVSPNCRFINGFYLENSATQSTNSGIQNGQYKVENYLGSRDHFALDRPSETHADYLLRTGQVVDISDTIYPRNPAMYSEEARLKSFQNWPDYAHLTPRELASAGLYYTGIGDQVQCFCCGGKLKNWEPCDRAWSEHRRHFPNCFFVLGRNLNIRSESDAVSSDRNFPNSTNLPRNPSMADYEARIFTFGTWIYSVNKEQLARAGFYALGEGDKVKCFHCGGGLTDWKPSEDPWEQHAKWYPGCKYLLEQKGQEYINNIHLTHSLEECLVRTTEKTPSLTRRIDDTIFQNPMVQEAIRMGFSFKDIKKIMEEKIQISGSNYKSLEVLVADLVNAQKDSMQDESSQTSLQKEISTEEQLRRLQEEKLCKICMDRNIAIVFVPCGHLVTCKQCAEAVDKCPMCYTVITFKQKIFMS
# [11] = test system: XIP peptide (Xip251-270) binding; experiment: small-molecule binders of XIP peptide, primary screen, biochemical, small-molecule microarray, fluorescence 635/667 nm, 0.1 µg/mL protein (AID 1182); details: fluorescent protein binding, 635 nm, higher = more signal, called active from +8 up or from −8 down
# [12] = test system: XIP peptide (Xip251-270); experiment: small-molecule binders of XIP peptide, primary screen, biochemical, small-molecule microarray, fluorescence 635/667 nm, 0.5 µg/mL protein (AID 1183); details: small-molecule microarray binding, fluorescence 635 nm; higher = more signal
# [13] = Plasmodium falciparum growth inhibition, primary screen, strain 3D7, DAPI fluorescence, 100 nL (AID 1184);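 also: parasites grown inside human red blood cells in medium with human serum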; details: P. falciparum 3D7 growth, 3 d, higher = more signal
# [14] = molecular target: Homeobox protein Hox-A13 (Mus musculus) (UniProt Q62424); experiment: inhibitors of HoxA13-DNA binding, primary screen, biochemical, fluorescence polarization, labeled oligonucleotide (AID 1185); details: 15 min, higher = more signal, called active from +8 up or from −8 down
# Chain of Homeobox protein Hox-A13 (Mus musculus) (Q62424 whole entry, looked up): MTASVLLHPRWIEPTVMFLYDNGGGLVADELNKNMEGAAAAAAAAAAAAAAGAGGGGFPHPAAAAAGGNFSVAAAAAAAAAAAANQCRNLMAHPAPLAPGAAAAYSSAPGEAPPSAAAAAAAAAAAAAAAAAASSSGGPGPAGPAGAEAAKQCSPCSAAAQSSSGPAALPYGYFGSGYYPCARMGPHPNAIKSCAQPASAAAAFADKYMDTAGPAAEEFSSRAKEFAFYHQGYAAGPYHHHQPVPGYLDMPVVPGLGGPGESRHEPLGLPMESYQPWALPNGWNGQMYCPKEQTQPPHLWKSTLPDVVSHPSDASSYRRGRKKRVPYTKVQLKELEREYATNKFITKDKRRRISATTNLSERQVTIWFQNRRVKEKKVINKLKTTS
# [15] = inhibitors of hydroxyurea-induced Chk1 phosphorylation, primary screen, imaging, HeLa, phospho-Chk1 antibody, percent positive cells (AID 1186); details: hydroxyurea-induced phospho-Chk1 immunofluorescence imaging, higher = more signal
# [16] = inhibitors of hydroxyurea-induced Chk1 phosphorylation, primary screen, imaging, HeLa, phospho-Chk1 nuclear intensity (AID 1187); details: hydroxyurea-induced phospho-Chk1 immunofluorescence imaging, higher = more signal
Structure (SMILES),z-score [1],z-score [2],z-score [3],composite z-score [4],z-score [5],z-score [6],z-score [7],z-score [8],z-score [9],composite z-score [10],composite z-score [11],composite z-score [12],z-score [13],z-score [14],z-score [15],z-score [16]
C[C@@H]1NC(=O)[C@@H](Cc2ccccc2)NC(=O)[C@@]23C(=O)N[C@@H](Cc4ccccc4)C2[C@H](C)[C@@]2(C)O[C@H]2C3/C=C/C/C=C\CNC1=O (stereo not given in full),-1.2,0.318 (inactive),0.0992 (inactive),0.0303 (inactive),0.413 (inactive),0.652 (inactive),-0.811 (inactive),-0.863 (inactive),0.329,-0.0138,-0.274 (inactive),0.711,-0.132,-6.78 (inactive),-0.115 (inactive),-0.328 (inactive)
COCCOC(=O)N1C(=O)[C@@]2(c3cc(C#CC4=CCCCC4)ccc31)[C@H](c1ccccc1OCCO)N1[C@H](c3ccccc3)[C@H](c3ccccc3)OC(=O)[C@H]1[C@@H]2C(=O)N1CCN(c2ncccn2)CC1,0.574,0.456 (inactive),0.411 (inactive),-0.184 (inactive),1.56 (inactive),0.756 (inactive),0.259 (inactive),-1.22 (inactive),0.0816,-0.124,0.735 (inactive),0.55,-1.86,1.02 (inactive),-0.333 (inactive),-0.385 (inactive)
COc1ccc([Si](C)(C)[C@@H]2[C@@H](CCO)O[C@]3(C(=O)N(Cc4ccccc4)c4ccc(NC(=O)[C@H](C)O)cc43)[C@H]2C)cc1,-4.57,2.31 (inactive),-6.39 (inactive),-0.347 (inactive),1.45 (inactive),5.11 (inactive),0.912 (inactive),0.477 (inactive),-6.12,0.157,0.816 (inactive),0.606,-2.83,-6.12 (inactive),-0.178 (inactive),-0.305 (inactive)
O=C1C2C=CC(C(O)c3cccc(O)c3)N(Nc3ccc([N+](=O)[O-])cc3)C2C(=O)N1c1ccccc1 (stereo not given),0.0585,0.661 (inactive),-0.337 (inactive),0.861 (inactive),-0.0601 (inactive),0.339 (inactive),-0.478 (inactive),-0.156 (inactive),-0.55,0.0927,-0.232 (inactive),0.342,1.25,-3.9 (inactive),0.181 (inactive),-0.322 (inactive)
CCOC(=O)[C@@H]1CCCCN1C(=O)C(=O)OC,-0.165,0.016 (inactive),-0.05 (inactive),0.0044 (inactive),-0.255 (inactive),0.245 (inactive),-0.26 (inactive),-0.253 (inactive),-0.64,0.269,0.636 (inactive),0.271,1.99,0.731 (inactive),0.284 (inactive),-0.0933 (inactive)
COc1ccccc1CN1C(=O)c2ccccc2[C@](Cc2ccccc2I)(C(=O)O)[C@@H]1c1ccc(CO)cc1,-0.569,-1.49 (inactive),-0.0504 (inactive),-0.0436 (inactive),0.416 (inactive),0.0183 (inactive),0.706 (inactive),0.602 (inactive),0.437,0.133,0.382 (inactive),0.798,-0.0897,-5.51 (inactive),-0.138 (inactive),0.142 (inactive)
CC(C)C(CO)N1C(=O)[C@@H]2C3C(=O)OCCC/C=C\[C@H]3OC23C=CCN(Cn2nnc4ccccc42)C(=O)[C@@H]13 (stereo not given in full),0.658,-0.133 (inactive),0.184 (inactive),-1.09 (inactive),0.233 (inactive),-0.0374 (inactive),0.246 (inactive),0.118 (inactive),0.37,-0.0367,-0.261 (inactive),0.348,0.596,-3.97 (inactive),-0.833 (inactive),-0.709 (inactive)
O=C1O[C@@H](c2ccccc2)[C@@H](c2ccccc2)N2[C@@H](c3ccc(O)cc3)[C@]3(C(=O)Nc4ccc(C#CCCO)cc43)[C@@H](C(=O)N3CCN(c4ncccn4)CC3)[C@H]12,1.13,1.94 (inactive),0.609 (inactive),0.378 (inactive),1.77 (inactive),2.96 (inactive),1.08 (inactive),0.602 (inactive),0.509,-0.197,0.678 (inactive),0.731,-2.11,-2.41 (inactive),-0.193 (inactive),0.058 (inactive)
CCCCCN1CC=CC23O[C@@H]4/C=C\CCC(C)OC(=O)C4[C@H]2C(=O)N(C(CO)C(C)C)[C@@H]3C1=O (stereo not given in full),0.713,-0.82 (inactive),-0.502 (inactive),-1.74 (inactive),0.193 (inactive),-0.116 (inactive),0.451 (inactive),0.236 (inactive),1.41,0.0627,0.733 (inactive),0.761,-1.07,-5.72 (inactive),-0.584 (inactive),-0.113 (inactive)
CCCC=C(CCC)[C@@H](NS(=O)(=O)CC12CCC(CC1=O)C2(C)C)c1ccc(C(=O)OC)cc1 (stereo not given in full),0.602,0.484 (inactive),0.16 (inactive),-0.929 (inactive),0.756 (inactive),-0.721 (inactive),0.0384 (inactive),-0.572 (inactive),-0.123,-0.102,-0.341 (inactive),0.316,-0.384,-2.11 (inactive),-0.225 (inactive),-0.276 (inactive)

# From PubChem BioAssay
